Data published in the supplement of paper PMC6763611.

Tested on: Plasmodium falciparum NF54
Test: growth inhibition relative to untreated control; higher = more inhibition
Details: 72 h
Outline: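 Growth inhibition was measured by SYBR Green fluorescence, normalised to untreated wells and corrected for background from uninfected erythrocytes. The parasites were P. falciparum NF54 ring stages (1% hematocrit, 1% parasitemia) exposed to single 5 μM or 1 μM doses of test compounds for 72 h at 37 °C, in either minimal RPMI or minimal RPMI containing 2.2 μM folate, 7.3 μM pABA, 7.3 μM pHBA, 111 μM tyrosine, 90 μM phenylalanine and tryptophan.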

[1] = 1 µM, MM + chorismate end-products (CM screening medium)
[2] = 5 µM, MM + chorismate end-products (CM screening medium)

| Compound | growth inhibition [1] [%] | growth inhibition (1 µM, minimal medium (MM)) [%] | growth inhibition [2] [%] | growth inhibition (5 µM, minimal medium (MM)) [%] |
| --- | --- | --- | --- | --- |
| CC1CCCN(C(=O)C(C)Nc2cc(Cl)ccc2N2CCOCC2)C1 (stereo not drawn) | 90.5 | 94.3 | 91 | 94.9 |
| CC(c1cc(Cl)cc(Cl)c1)N(C)c1ncc2c(N)nc(N)nc2n1 (stereo not drawn) | 54.9 | 91.6 | 53 | 77.7 |
| O=C(NCc1nnc2n1CCCCC2)c1ccc(-c2ccc(F)cc2)o1 | < 0 | < 0 | < 0 | < 0 |
| CCCn1c(NC(=O)c2ccc3ccccc3n2)nc2ccccc21 | 38.2 | 20.1 | 86.1 | 85 |
| CO[C@@H](C(=O)N1Cc2[nH]nc(NC(=O)c3ccc(N4CCN(C)CC4)cc3)c2C1)c1ccccc1 | 45.1 | 55.3 | 90 | 90.1 |
| CCCCCCCCCCCCCCCCOP(=O)([O-])OCC[N+](C)(C)C | 35.9 | 19 | 3.26 | 8.75 |
| CCOC(=O)NC(=O)c1ccsc1NC(=O)c1nc2ccccc2s1 | 36.1 | < 0 | < 0 | < 0 |
| c1ccc(Oc2ccc(-c3cc(C4CCOCC4)[nH]n3)cc2)cc1 | 1.03 | < 0 | < 0 | < 0 |
| CCC(C)NC(=O)c1ccc(NC(=O)C2(c3ccccc3)CCCC2)cc1 (stereo not drawn) | 58 | 17.8 | 61.1 | 65.4 |
| CNC(=O)C1Cc2c([nH]c3cc(Cl)ccc23)C2(CCN(CCc3ccccc3)CC2)N1 (stereo not drawn) | 87 | > 100 | 92.8 | 94.4 |
| CCCS(=O)(=O)N1CCC(CO)(Cc2ccccc2C(F)(F)F)CC1 | 46.8 | 69.6 | 99.7 | 87.9 |
| Cc1cc2ccccc2n1CC(=O)N1CC(C(=O)N2CCCCC2)Oc2ccccc21 (stereo not drawn) | 97.2 | 95.9 | 96.1 | 98 |
| CCc1nc2ccc(C(=O)NCc3ccc4c(c3)OCO4)cn2c1N(C)Cc1cccs1 | 21.4 | < 0 | < 0 | < 0 |
| CCS(=O)(=O)N(Cc1ccco1)Cc1cc2ccc(C)cc2nc1O | 44 | 33.5 | 87.4 | 94.5 |
| C[C@H](c1ccc2c(c1)CCCC2)N(C)c1ncc2c(N)nc(N)nc2n1 | 8.99 | 2.84 | 36 | 15.3 |
| Cc1cc(C)n2nc(C(=O)Nc3cc(C(F)(F)F)ccc3N3CCOCC3)nc2n1 | 82.6 | 77.1 | 75.9 | 68.5 |
| CCCCN(CCCC)c1c(C#N)cc(S(=O)(=O)Nc2ccccc2)cc1C#N | < 0 | < 0 | 39.9 | 35.7 |
| COc1ccc(C2=NN(C3CCCCCC3)C(=O)C2(C)C)cc1OCCCCOc1ccc(-c2nn[nH]n2)cc1 | 36.5 | 34.6 | 47.2 | 46.8 |
| Cc1c[nH]c(CCNC(=O)c2cc(-c3ccc(Cl)cc3)cs2)n1 | > 100 | > 100 | 97.3 | 94.7 |
| Cc1cc(Cl)ccc1NC(=O)CCc1ccc(S(=O)(=O)NCC(C)C)cc1 | 23 | < 0 | 6.82 | < 0 |
| CCOC(=O)c1cc(-c2csc(Nc3c(C)cc(C)cc3C)n2)on1 | 12.2 | 20.5 | 34.3 | < 0 |
| Cc1cc(NC(=O)c2ccc(Oc3ccc(Cl)cc3O)o2)no1 | 8.1 | 27.1 | 24.4 | 34.9 |
| CCOc1ccccc1C(=O)Nc1cccc(-c2nc3ncccn3c2C)c1 | 75.8 | 76.7 | 95.8 | 85.4 |
| CCOc1ccc2cc(-c3nn(CC4CCN(C)CC4)c4ncnc(N)c34)ccc2c1 | 39.8 | 15.5 | 51.2 | 16.8 |

| Compound | growth inhibition [1] [%] | growth inhibition (1 µM, minimal medium (MM)) [%] | growth inhibition [2] [%] | growth inhibition (5 µM, minimal medium (MM)) [%] |
| --- | --- | --- | --- | --- |
| CC(C)(C)n1nc(Cc2cccc3ccccc23)c2c(N)ncnc21 | < 0 | 18.3 | 39.5 | 29.5 |
| O=C1COCc2ccc(Br)cc2N1Cc1ccc(C(F)(F)F)cc1 | 56 | 96.7 | > 100 | 85.1 |
| OC[C@H]1O[C@@H](n2c3ccc(Cl)cc3c3c(-c4cc5ccccc5o4)ncnc32)C(O)[C@H]1O (stereo partly drawn) | 1.89 | 13.6 | 63.8 | 30 |
| Nc1cccnc1Nc1ccc(Cl)cc1 | 32 | < 0 | 47.3 | 19.2 |
| CCOc1ccc(-c2nc(NC(=O)CS(=O)(=O)c3ccccc3)sc2C)cc1 | 96.4 | 95.3 | 95.3 | 92.6 |
| O=C(NCCN1CCCC1)c1cc(NCCN2CCOCC2)nc2ccc(Cl)cc12 | 97.7 | 97.2 | 92.2 | 96.8 |
| Cc1ccc(Oc2ccc(NC(=O)CNc3ccccc3N3CCCC3=O)cc2)cc1 | 85.2 | 87.4 | 98.3 | 91.8 |
| O=C(C1CCCCC1)N1CC(=O)N2CCc3ccccc3C2C1 (stereo not drawn) | < 0 | 15.5 | 0.306 | < 0 |
| Cc1cc(C(=O)Nc2cnn(Cc3ccc(Cl)cc3Cl)c2)no1 | 80.3 | 72.9 | 88.6 | 87.4 |
| Cc1cccc(NC(=O)c2cc(S(=O)(=O)N(C)c3ccc(F)cc3)ccc2Cl)n1 | 86.6 | 82.9 | 87.9 | 91.5 |
| CC1CCCCN1C(=O)NCCc1coc(-c2ccc(F)cc2)n1 (stereo not drawn) | < 0 | 8.79 | < 0 | < 0 |
| CC(C)(C)OC(=O)N1CCN(c2cc(-c3ccc(Oc4ccccc4)cc3)n[nH]2)CC1 | < 0 | 18 | 64.8 | 16.8 |
| CC(C)C(Oc1cccc2ccccc12)C(=O)O (stereo not drawn) | 17.4 | 13.6 | < 0 | 0.0991 |
| O=C(NC1=NCCS1)c1sc2cc(F)ccc2c1Cl | 25.1 | 4.51 | < 0 | < 0 |
| CCN(CC)CCCCCCNc1cc(OC)cc2c(C)ccnc12 | 93.3 | 92.8 | 81.2 | 91.2 |
| COc1cc(-c2cc(-c3ccc(S(C)(=O)=O)cc3)cnc2N)ccc1O | > 100 | > 100 | 96.8 | 96 |
| OCCc1ccc(Nc2nccc(-c3nnc4ccccn34)n2)cc1 | 82.3 | 80.1 | 65.5 | 52.1 |
| COc1ccc(C(=N)N)cc1-c1cn(-c2ccc(C(=N)N)cc2)nn1 | 65.6 | 53.6 | 47.8 | 39.2 |
| c1ccc(-c2cc(N3CCCCC3)c3ccccc3n2)nc1 | 3.57 | < 0 | 37.4 | 26.9 |
| CN1CCN(S(=O)(=O)c2ccc(-c3ccc4c(Nc5ccc6nn[nH]c6c5)ccnc4c3)cc2)CC1 | 89.7 | > 100 | 92.9 | 95.1 |
| CS(=O)(=O)c1ccccc1C(=O)N(Cc1ccccc1)c1ccccc1 | 35.9 | 7.57 | < 0 | < 0 |
| CCn1cnc2c(Nc3cc(F)cc(F)c3)nc(C#N)nc21 | 36.4 | < 0 | 40.3 | < 0 |
| CC(C)C(NC(=O)Cc1cccc2ccccc12)C(=O)Nc1cccc(C#N)c1 (stereo not drawn) | 89.9 | 86.3 | 79.3 | 91 |
| c1cncc(NCc2ccc(-c3cc4ccncc4cc3OC3CCNCC3)s2)c1 | 98.6 | 98 | > 100 | 84.2 |

| Compound | growth inhibition [1] [%] | growth inhibition (1 µM, minimal medium (MM)) [%] | growth inhibition [2] [%] | growth inhibition (5 µM, minimal medium (MM)) [%] |
| --- | --- | --- | --- | --- |
| O=C(NCc1ccco1)N1CCN(Cc2ccc(Cl)s2)CC1 | 12.8 | 2.55 | 21 | 5.16 |
| NS(=O)(=O)c1cccc(-c2ccc3ncc(N4CCOCC4)nc3c2)c1 | 47 | 71 | > 100 | 88.7 |
| Cc1ccccc1C(=O)N1N=C(Nc2ccccc2)SC1(C)C | 49.8 | 9.58 | < 0 | 5.01 |
| O=C(Cn1ccnc1[N+](=O)[O-])NCc1ccccc1 | 20.5 | < 0 | 0.641 | < 0 |
| CC(=O)NCC1CN(c2ccc(-c3ccc(CO)cc3)c(F)c2)C(=O)O1 (stereo not drawn) | < 0 | 7.91 | 31.4 | 17.6 |
| Cc1cc(C)cc(COc2ccc3c(C)c(CCC(=O)O)c(=O)oc3c2C)c1 | 22.5 | 15.7 | < 0 | < 0 |
| Cc1cc(C)nc(-n2nc(C)cc2Nc2ccccc2)n1 | 16.6 | 9.77 | 69.8 | 34.2 |
| COc1ccc2nccc(NC(=O)C3CCN(CCc4ccc(Cl)cc4)CC3)c2n1 | 33.1 | 30.5 | 42.1 | 42.2 |
| COc1cccc(-n2nnnc2S(=O)(=O)Cc2ccccc2)c1 | 13.8 | 3.94 | 65.6 | < 0 |
| NS(=O)(=O)c1cncc(-c2ccc3nccc(-c4cn[nH]c4)c3n2)c1 | 83.8 | > 100 | 92.8 | 94.8 |
| COc1ccc(C2CC(c3cccs3)=NN2C(=O)c2ccco2)cc1OC (stereo not drawn) | 91.4 | 89.5 | 91.4 | 93.4 |
| O=C(c1[nH]nc2c1CCCC2)N1CCN(Cc2ccc3c(c2)OCO3)CC1 | < 0 | 13 | < 0 | < 0 |
| c1cc(C2=NCCN2)cc(-c2cc(-c3ccc(C4=NCCN4)cc3)no2)c1 | 81.6 | 81.6 | 97.8 | 89.7 |
| Cc1ccc2oc(-c3cc(NC(=O)Cc4ccccc4)ccc3Cl)nc2c1 | < 0 | 6.84 | 26.4 | < 0 |
| Nc1nc2cc(-c3cncc(Oc4ccc(F)cc4)c3)ccc2[nH]1 | 76.1 | 67.8 | 94.9 | 95.6 |
| CC(C)(CN)c1nc(-c2ccc(Cl)c(O)c2)c(-c2ccnc(N)n2)[nH]1 | 78.9 | 70.8 | 30.1 | 6.08 |
| Cc1cccc(Cn2ccc(NC(=O)c3ccc4c(c3)OCO4)n2)c1 | 18.2 | 6.8 | 12.8 | 17.9 |
| Cc1noc(C)c1COc1cccc(C(=O)N=c2[nH]cccc2C)c1 | < 0 | < 0 | < 0 | < 0 |
| Cc1ccc(S(=O)(=O)N2CCN(C(=O)c3cc(-c4ccccc4)n[nH]3)CC2)cc1 | 94.2 | 87.1 | 82.9 | 88.6 |
| C[C@H](C(N)=O)N1CCCC[C@H]1c1ccc(OCc2cccc(F)c2)cc1 | 18.3 | 3.3 | < 0 | < 0 |
| Cc1cc(Nc2ccncc2)n2nc(C)c(-c3ccccc3Cl)c2n1 | 95.7 | 94.2 | 94 | 92.2 |
| CC(=O)NCC1CN(c2ccc(-c3ccc(CNCc4cn[nH]n4)cc3)c(F)c2)C(=O)O1 (stereo not drawn) | 4.9 | < 0 | 34.6 | < 0 |
| Cc1cc(OCC(=O)NCc2ccccc2)c2cc(Br)ccc2n1 | 12.6 | 3.05 | 56.5 | < 0 |
| CCC(=O)Nc1ccccc1C(=O)Nc1ccccn1 | < 0 | < 0 | < 0 | < 0 |
